Reference: the supplement of paper PMC6555819

Columns and labels:
Experiment in all cases: PBM binding z-score (relative to random genomic background probes); higher = stronger binding; sequences stand for … in GC…GCGATTGACAGCGTAGAATGAAGG
[1] = tested on: PPARg:RXRa DBDmut IVT, anti-RXR (DBD mutation: RXRa K156A/R161A, NR concentration 270 nM, RXRa partner concentration 90 nM)
Procedure, shortened: (§1)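 Binding buffer was PBS pH 7.4 with 2% milk, 0.02% Triton X-100, 1 mM DTT, 0.2 mg/mL BSA and 0.4 mg/ml salmon testes DNA. In it, ligand-free nuclear receptor dimers were incubated 1 h on custom Agilent 4×180K protein-binding microarrays carrying double-stranded probes. Antibodies against each partner (one per run) detected binding, and z-scores were calculated against random background probes after regression normalization of scanned fluorescence.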

[2] = tested on: PPARg:RXRa IVT, anti-PPARg (NR concentration 270 nM, RXRa partner concentration 90 nM)
Procedure, shortened: as §1

[3] = tested on: PPARg DBDmut:RXRa IVT, anti-PPARg (DBD mutation: PPARg1 K132A/R137A, NR concentration 270 nM, RXRa partner concentration 90 nM)
Procedure, shortened: as §1

[4] = tested on: PPARg DBDmut IVT, anti-PPARg (DBD mutation: PPARg1 K132A/R137A, NR concentration 270 nM)
Procedure, shortened: as §1

[5] = tested on: PPARg homodimer (NR concentration 180 nM)
Procedure, shortened: as §1

[6] = tested on: PXR:RXRa (NR concentration 270 nM, RXRa partner concentration 90 nM)
Procedure, shortened: as §1

[7] = tested on: PXR homodimer (NR concentration 270 nM)
Procedure, shortened: as §1

[8] = tested on: RARa:RXR (NR concentration 270 nM, RXRa partner concentration 90 nM)
Procedure, shortened: as §1

[9] = tested on: RARa homodimer (NR concentration 270 nM)
Procedure, shortened: as §1

[10] = tested on: RARb:RXRa (NR concentration 270 nM, RXRa partner concentration 90 nM)
Procedure, shortened: as §1

[11] = tested on: RARb homodimer (NR concentration 270 nM)
Procedure, shortened: as §1

[12] = tested on: RARg:RXRa (NR concentration 270 nM, RXRa partner concentration 90 nM)
Procedure, shortened: as §1

[13] = tested on: RARg homodimer (NR concentration 270 nM)
Procedure, shortened: as §1

[14] = tested on: RXRa DBDmut IVT, anti-RXR (DBD mutation: RXRa K156A/R161A, NR concentration 90 nM)
Procedure, shortened: as §1

[15] = tested on: RXRa homodimer (NR concentration 180 nM)
Procedure, shortened: as §1

[16] = tested on: THRa:RXRa (NR concentration 90 nM, RXRa partner concentration 90 nM)
Procedure, shortened: as §1

[17] = tested on: THRa homodimer (NR concentration 90 nM)
Procedure, shortened: as §1

[18] = tested on: VDR homodimer (NR concentration 270 nM)
Procedure, shortened: as §1

Sequence | PBM binding z-score [1] | PBM binding z-score [2] | PBM binding z-score [3] | PBM binding z-score [4] | PBM binding z-score [5] | PBM binding z-score [6] | PBM binding z-score [7] | PBM binding z-score [8] | PBM binding z-score [9] | PBM binding z-score [10] | PBM binding z-score [11] | PBM binding z-score [12] | PBM binding z-score [13] | PBM binding z-score [14] | PBM binding z-score [15] | PBM binding z-score [16] | PBM binding z-score [17] | PBM binding z-score [18]
CCGACTGGGGCAGAAAGGTTACCCTACCATCCGG | 1.23 | 1.93 | -1.08 | -1.51 | 0.207 | 0.618 | -0.304 | 1.34 | -0.533 | 1.73 | 2.2 | 1.35 | 0.99 | -0.847 | 1.43 | 1.07 | -0.0158 | -0.359
AATACAGGGTCATCGTAAGCCAGAGTACGCACAG | 2.67 | 4.15 | 1.58 | 1.04 | 1.65 | 4.05 | 1 | 4.6 | 0.623 | 4.43 | 3.27 | 5.55 | 4.8 | 3.07 | 6.56 | 3.68 | 1.39 | 3.12
CCGACTGGGCCAAAGGTTACCATACTCAGTACGA | 3.77 | 5.5 | 0.219 | -0.431 | 1.31 | 1.75 | -0.189 | 3.1 | 0.224 | 2.22 | 2.31 | 2.84 | 1.45 | 0.18 | 3.2 | 1.56 | 0.0942 | -0.0479
CGTCCAAGGTCTAAGGTCAGTGAAGAGATGACGG | 0.385 | 1.44 | -0.479 | -0.374 | 2.23 | 2.21 | 0.498 | 3.2 | 0.608 | 3.71 | 3.66 | 3.47 | 4.02 | 1.14 | 3.1 | 3.65 | 3.24 | 1.1
ACAGACAGGTGAGTGAAGGTAAGTCAGCTGGACG | 0.544 | 0.594 | -0.101 | -0.745 | -0.0235 | -0.37 | -0.45 | 0.0462 | -0.141 | 0.623 | 0.373 | 0.45 | 0.335 | -0.68 | 0.274 | 1.03 | -0.473 | -0.657
GCGACTGAGGCAAAGCAGGTTACCATAAGGTTGG | 0.099 | -0.228 | -1.27 | -1.26 | -0.646 | -0.22 | -0.398 | 0.0827 | -0.323 | -0.412 | 0.0198 | 0.00383 | -0.272 | -0.374 | 0.123 | 1.54 | -0.231 | -0.64
CCTAGTTGGTCAGGAGGTCATACACCGGATATGA | 1.25 | 3.03 | 0.324 | 0.888 | 3.21 | 3.99 | 1.57 | 4.19 | 1.23 | 3.33 | 3.79 | 4.56 | 3.35 | 0.572 | 4.2 | 3.23 | 1.8 | 2.73
AGAATGAGGTTATCCGTAGATCAGGGAAGAAAGT | 3.68 | 2.42 | 0.156 | 1.03 | 0.547 | 1.17 | 0.231 | 1.76 | 0.02 | 1.66 | 0.958 | 2.14 | 1.08 | 1.82 | 2.29 | 2.33 | 0.663 | 0.958
GCGTCTGGGGCATCAGCAGGTTACCATAACTTAA | 2.39 | 1.72 | -0.946 | -0.371 | 0.169 | -0.00705 | -0.377 | 0.336 | -0.422 | 0.978 | 0.953 | 0.859 | 0.544 | 0.254 | 0.243 | 1.06 | -0.103 | -0.379
TCAGACAGGTAAAGGTAACTCAGGTACGCAGTCG | 2.37 | 0.745 | 0.618 | 0.192 | 0.82 | 0.892 | 0.37 | 1.35 | 0.782 | 0.904 | 0.829 | 0.751 | 0.576 | 1.53 | 1.08 | 1.67 | 0.705 | 0.388
TTGAGTAGGTTACCAATGGGGCATTCAGCTTTCT | 4.77 | 4.38 | 0.923 | 0.772 | 0.846 | 0.242 | -0.056 | 0.279 | 0.0397 | 1.19 | 1.02 | 1.46 | 0.739 | 0.192 | 0.569 | 0.168 | -0.426 | 0.0569
TCTTGTAGATCAGTAGGTTAAGAAAGCTGGCCAA | 2.89 | 2.61 | 0.246 | 0.243 | 0.822 | 0.448 | 0.0641 | 0.921 | 0.433 | 0.272 | 0.381 | -0.0974 | -0.231 | 0.997 | 0.365 | 0.204 | 0.0296 | 0.104
CGTCCAAGGTCAATCCTAGGTCAGTGAAAGCATT | 3.45 | 4.04 | 0.153 | 0.742 | 6.19 | 5.13 | 0.983 | 6.44 | 1.8 | 5.33 | 5.21 | 7.69 | 6.57 | 3.57 | 5.38 | 4.72 | 3.63 | 3.06
CCAGACAGGTGAGAACGTAACTCAGCCTCGATTA | 0.85 | 0.49 | 0.0295 | -0.354 | 0.692 | -0.267 | 0.209 | -0.0422 | 0.428 | 0.192 | 0.118 | 0.404 | 0.33 | 0.242 | 0.378 | -0.0328 | 0.361 | 0.202
GCCATTAGTTGAAAGGGCAACCGAATGATTCTCG | 0.352 | 0.947 | 0.187 | -0.306 | 0.971 | 0.706 | 0.067 | 1.4 | -0.15 | 2.21 | 2.22 | 1.54 | 1.32 | 0.641 | 1.24 | 0.595 | -0.31 | -0.125
CCGACTGGGGCAGAAAGTTTACCATACCATCCGG | 1.85 | 0.907 | -1.52 | -1.73 | 0.00802 | -0.282 | 0.645 | -0.677 | -0.166 | 0.775 | 0.899 | -0.0805 | 0.478 | -0.44 | -0.178 | -0.72 | -0.708 | 0.157
ACAGACAGGTGATGAATGTAACTCAGGCTATCAT | 0.0883 | 0.304 | 0.806 | 0.471 | 0.379 | -0.102 | -0.0195 | 0.181 | 0.656 | 0.0754 | -0.0762 | 0.375 | 0.506 | -0.126 | 0.591 | 0.0526 | -0.294 | -0.0787
ATATGTAGGTTAGCTGGGGTTATTCAGACTAGGC | 6.78 | 6.18 | 3.12 | 2.79 | 1.88 | 4.02 | 0.969 | 3.11 | 1.26 | 1.38 | 1.42 | 1.54 | 0.961 | 0.972 | 2.43 | 4.32 | 1.11 | 1.65
ATAGAAAGGTCGTGAGGTGAGTATACAGAAAGGC | 0.952 | 2.43 | 1.91 | 1.19 | 2 | 3.19 | 0.712 | 4.26 | 1.11 | 3.97 | 3.32 | 4.4 | 4.01 | 1.32 | 5.4 | 3.48 | 1.99 | 1.31
ACTATTAGTTTACTTAGGGCAACCGATACGACGC | 0.826 | 0.924 | 0.857 | 1.39 | 0.166 | 0.669 | 1.14 | 0.64 | 0.904 | 1.04 | 0.74 | 0.56 | 1.01 | 1.17 | 0.51 | 1.66 | 0.312 | 0.435
CCTACTTGGCCATTCAGAGGTCATTGATCATATG | 1.47 | 1.52 | 1.11 | 0.893 | 2.19 | 4.93 | 1.5 | 4.54 | 1.18 | 3.13 | 3.93 | 3.64 | 2.6 | 1.92 | 3.73 | 3.21 | 1.66 | 3.32
TCATATAGGTAAACAAGTGAAAGTCCGTAAGTTA | 3.94 | 2.87 | 1.04 | 0.969 | 0.811 | 0.871 | 0.525 | 0.876 | 1.3 | 0.893 | 0.321 | 0.396 | 0.548 | 1.76 | 1.12 | 0.265 | 0.0631 | 0.508
TCATATAGGTTATACAGGTGAAAGTCGGCATCTA | 4.73 | 4.18 | 1.95 | 0.981 | 1.6 | 1.27 | 1.03 | 1.9 | 1.84 | 1.51 | 1.48 | 1.73 | 1.29 | 2.09 | 2.2 | 1.92 | 0.477 | 0.534
